Laboratory results reported in ChEMBL document CHEMBL1961873, “Compounds: GSK PKIS; Assays: Nanosyn kinase panel” (2012).

Assays:
[1] = target: Casein kinase I isoform gamma-2 (Homo sapiens) (UniProt P78368); conditions: at 1 µM
[2] = target: Casein kinase I isoform gamma-3 (Homo sapiens) (UniProt Q9Y6M4); conditions: at 0.1 µM
[3] = target: Casein kinase I isoform gamma-3 (Homo sapiens) (UniProt Q9Y6M4); conditions: at 1 µM
[4] = target: Cyclin-dependent kinase 1 (Homo sapiens) (UniProt P06493); conditions: at 0.1 µM
[5] = target: Cyclin-dependent kinase 1 (Homo sapiens) (UniProt P06493); conditions: at 1 µM
[6] = target: Cyclin-dependent kinase 2 (Homo sapiens) (UniProt P24941); conditions: at 0.1 µM
[7] = target: Cyclin-dependent kinase 2 (Homo sapiens) (UniProt P24941); conditions: at 1 µM
[8] = target: Cyclin-dependent kinase 2 (Homo sapiens) (UniProt P24941); conditions: at 0.1 µM; remark: listed apart in the source
[9] = target: Cyclin-dependent kinase 2 (Homo sapiens) (UniProt P24941); conditions: at 1 µM; remark: listed apart in the source
[10] = target: T1, CDK3/Cyclin E (Homo sapiens) (UniProt P24864+Q00526); conditions: at 0.1 µM
[11] = target: T1, CDK3/Cyclin E (Homo sapiens); conditions: at 1 µM
[12] = target: Cyclin-dependent kinase 4 (Homo sapiens) (UniProt P11802); conditions: at 0.1 µM
[13] = target: Cyclin-dependent kinase 4 (Homo sapiens) (UniProt P11802); conditions: at 1 µM
[14] = target: Cyclin-dependent kinase 5 (Homo sapiens) (UniProt Q00535); conditions: at 0.1 µM
[15] = target: Cyclin-dependent kinase 5 (Homo sapiens) (UniProt Q00535); conditions: at 1 µM
[16] = target: Cyclin-dependent kinase 6 (Homo sapiens) (UniProt Q00534); conditions: at 0.1 µM
[17] = target: Cyclin-dependent kinase 6 (Homo sapiens) (UniProt Q00534); conditions: at 1 µM
[18] = target: Dual specificity protein kinase CLK2 (Homo sapiens) (UniProt P49760); conditions: at 0.1 µM
[19] = target: Dual specificity protein kinase CLK2 (Homo sapiens) (UniProt P49760); conditions: at 1 µM
[20] = target: Dual specificity protein kinase CLK3 (Homo sapiens) (UniProt P49761); conditions: at 0.1 µM
Dual specificity protein kinase CLK3 (Homo sapiens), sequence (P49761 whole entry, looked up): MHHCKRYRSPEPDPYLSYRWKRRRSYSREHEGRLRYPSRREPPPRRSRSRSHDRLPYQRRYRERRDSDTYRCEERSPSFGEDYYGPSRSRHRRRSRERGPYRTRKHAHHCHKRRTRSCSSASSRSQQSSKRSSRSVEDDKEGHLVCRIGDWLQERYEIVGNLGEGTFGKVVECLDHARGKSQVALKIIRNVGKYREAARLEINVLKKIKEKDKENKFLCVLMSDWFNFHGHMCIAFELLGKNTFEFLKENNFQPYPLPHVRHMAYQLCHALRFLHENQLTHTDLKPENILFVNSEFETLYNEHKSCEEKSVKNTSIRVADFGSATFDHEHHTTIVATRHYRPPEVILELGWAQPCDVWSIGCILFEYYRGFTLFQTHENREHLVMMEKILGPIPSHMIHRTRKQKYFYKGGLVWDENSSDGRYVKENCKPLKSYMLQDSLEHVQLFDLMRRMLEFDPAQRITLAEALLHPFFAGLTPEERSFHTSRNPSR

Casein kinase I isoform gamma-3 (Homo sapiens), sequence (Q9Y6M4 whole entry, looked up, canonical isoform): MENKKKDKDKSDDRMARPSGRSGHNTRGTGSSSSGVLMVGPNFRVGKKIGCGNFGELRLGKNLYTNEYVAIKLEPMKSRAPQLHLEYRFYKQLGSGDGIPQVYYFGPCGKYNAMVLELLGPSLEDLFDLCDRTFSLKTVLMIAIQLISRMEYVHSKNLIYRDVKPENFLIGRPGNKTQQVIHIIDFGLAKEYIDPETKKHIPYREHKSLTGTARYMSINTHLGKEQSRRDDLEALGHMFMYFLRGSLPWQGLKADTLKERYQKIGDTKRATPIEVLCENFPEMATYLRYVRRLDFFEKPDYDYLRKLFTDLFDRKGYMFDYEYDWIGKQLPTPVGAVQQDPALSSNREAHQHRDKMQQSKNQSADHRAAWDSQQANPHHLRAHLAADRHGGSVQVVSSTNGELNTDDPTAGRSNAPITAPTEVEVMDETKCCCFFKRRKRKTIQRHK
Cyclin-dependent kinase 1 (Homo sapiens), sequence (P06493 whole entry, looked up): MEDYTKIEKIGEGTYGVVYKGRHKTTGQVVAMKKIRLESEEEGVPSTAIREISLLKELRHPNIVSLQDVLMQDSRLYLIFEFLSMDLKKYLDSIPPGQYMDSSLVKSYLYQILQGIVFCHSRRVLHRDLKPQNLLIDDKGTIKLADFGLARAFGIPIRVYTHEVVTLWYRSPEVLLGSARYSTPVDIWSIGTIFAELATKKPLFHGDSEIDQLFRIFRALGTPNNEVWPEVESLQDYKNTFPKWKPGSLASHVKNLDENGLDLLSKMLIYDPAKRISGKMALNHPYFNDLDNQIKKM
Cyclin-dependent kinase 4 (Homo sapiens), sequence (P11802 whole entry): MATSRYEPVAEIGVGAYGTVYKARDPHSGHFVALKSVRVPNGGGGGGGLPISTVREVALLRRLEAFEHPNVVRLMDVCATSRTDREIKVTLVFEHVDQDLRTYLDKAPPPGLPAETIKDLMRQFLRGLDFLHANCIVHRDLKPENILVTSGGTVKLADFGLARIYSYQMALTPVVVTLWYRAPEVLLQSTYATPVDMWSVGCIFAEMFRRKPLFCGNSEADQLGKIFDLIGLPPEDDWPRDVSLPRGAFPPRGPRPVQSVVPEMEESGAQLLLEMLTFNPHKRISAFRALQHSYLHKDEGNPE
Cyclin-dependent kinase 5 (Homo sapiens), sequence (Q00535 whole entry, looked up): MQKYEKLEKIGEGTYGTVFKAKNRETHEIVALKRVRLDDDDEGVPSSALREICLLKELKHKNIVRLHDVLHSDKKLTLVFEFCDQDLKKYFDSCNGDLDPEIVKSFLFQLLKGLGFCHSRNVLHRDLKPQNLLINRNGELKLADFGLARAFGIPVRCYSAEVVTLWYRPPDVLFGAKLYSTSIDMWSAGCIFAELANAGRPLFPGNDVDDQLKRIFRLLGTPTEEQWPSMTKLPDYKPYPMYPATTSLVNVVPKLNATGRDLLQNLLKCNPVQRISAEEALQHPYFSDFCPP
Casein kinase I isoform gamma-2 (Homo sapiens), sequence (P78368 whole entry, looked up, canonical isoform): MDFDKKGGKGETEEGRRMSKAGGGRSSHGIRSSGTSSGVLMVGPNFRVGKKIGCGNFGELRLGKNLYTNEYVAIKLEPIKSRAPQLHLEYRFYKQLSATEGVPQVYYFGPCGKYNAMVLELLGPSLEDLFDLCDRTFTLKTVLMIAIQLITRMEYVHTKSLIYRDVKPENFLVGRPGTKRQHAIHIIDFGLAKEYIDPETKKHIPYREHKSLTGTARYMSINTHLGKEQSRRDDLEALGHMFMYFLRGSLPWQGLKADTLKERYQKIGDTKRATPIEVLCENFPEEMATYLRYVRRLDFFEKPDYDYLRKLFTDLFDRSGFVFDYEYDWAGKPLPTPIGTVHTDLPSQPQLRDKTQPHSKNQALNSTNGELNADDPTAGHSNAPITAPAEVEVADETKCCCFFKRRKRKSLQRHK
Dual specificity protein kinase CLK2 (Homo sapiens), sequence (P49760 whole entry, looked up): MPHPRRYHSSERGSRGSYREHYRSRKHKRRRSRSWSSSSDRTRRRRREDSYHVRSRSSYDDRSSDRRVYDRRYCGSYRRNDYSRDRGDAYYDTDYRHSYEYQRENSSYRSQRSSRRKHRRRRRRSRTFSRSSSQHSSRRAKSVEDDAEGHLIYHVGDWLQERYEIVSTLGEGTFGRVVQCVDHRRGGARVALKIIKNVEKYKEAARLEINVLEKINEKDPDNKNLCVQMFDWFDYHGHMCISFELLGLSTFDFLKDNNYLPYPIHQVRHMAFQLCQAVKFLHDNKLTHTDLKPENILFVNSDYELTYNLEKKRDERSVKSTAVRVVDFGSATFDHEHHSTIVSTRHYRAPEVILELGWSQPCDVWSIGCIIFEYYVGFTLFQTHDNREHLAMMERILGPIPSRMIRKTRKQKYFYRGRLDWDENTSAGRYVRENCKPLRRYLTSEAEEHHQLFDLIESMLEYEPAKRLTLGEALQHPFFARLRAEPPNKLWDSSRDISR
T1 sequence (P24864 whole entry, looked up): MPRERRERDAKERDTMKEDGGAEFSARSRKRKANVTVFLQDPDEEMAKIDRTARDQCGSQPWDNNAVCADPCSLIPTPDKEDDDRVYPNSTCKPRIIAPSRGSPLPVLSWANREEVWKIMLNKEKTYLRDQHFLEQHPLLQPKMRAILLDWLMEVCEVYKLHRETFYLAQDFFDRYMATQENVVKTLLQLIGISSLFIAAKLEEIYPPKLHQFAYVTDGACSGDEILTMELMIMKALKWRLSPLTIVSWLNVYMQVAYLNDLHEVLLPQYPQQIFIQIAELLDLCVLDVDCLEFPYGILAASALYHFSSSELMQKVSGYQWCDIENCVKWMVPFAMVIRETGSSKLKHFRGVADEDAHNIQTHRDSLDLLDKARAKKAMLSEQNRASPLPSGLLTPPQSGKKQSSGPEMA
T1 sequence (Q00526 whole entry, looked up): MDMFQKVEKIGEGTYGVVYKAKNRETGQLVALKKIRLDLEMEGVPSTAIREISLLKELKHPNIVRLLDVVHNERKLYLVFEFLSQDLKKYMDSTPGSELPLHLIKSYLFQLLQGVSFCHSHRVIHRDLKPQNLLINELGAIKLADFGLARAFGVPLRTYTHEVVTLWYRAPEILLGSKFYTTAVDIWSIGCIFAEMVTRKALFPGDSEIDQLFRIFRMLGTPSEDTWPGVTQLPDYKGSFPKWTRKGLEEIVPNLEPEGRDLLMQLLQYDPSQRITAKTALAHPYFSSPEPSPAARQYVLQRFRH
Cyclin-dependent kinase 6 (Homo sapiens), sequence (Q00534 whole entry): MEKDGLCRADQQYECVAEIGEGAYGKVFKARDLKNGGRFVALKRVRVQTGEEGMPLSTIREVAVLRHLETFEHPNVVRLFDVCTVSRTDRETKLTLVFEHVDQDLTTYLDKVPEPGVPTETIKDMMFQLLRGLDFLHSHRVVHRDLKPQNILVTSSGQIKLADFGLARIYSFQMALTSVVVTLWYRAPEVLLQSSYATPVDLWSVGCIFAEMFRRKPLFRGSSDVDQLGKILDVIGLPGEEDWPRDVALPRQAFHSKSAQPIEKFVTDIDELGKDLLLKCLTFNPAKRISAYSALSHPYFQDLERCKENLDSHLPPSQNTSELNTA

Structure (SMILES) | inhibition [1] [%] | inhibition [2] [%] | inhibition [3] [%] | inhibition [4] [%] | inhibition [5] [%] | inhibition [6] [%] | inhibition [7] [%] | inhibition [8] [%] | inhibition [9] [%] | inhibition [10] [%] | inhibition [11] [%] | inhibition [12] [%] | inhibition [13] [%] | inhibition [14] [%] | inhibition [15] [%] | inhibition [16] [%] | inhibition [17] [%] | inhibition [18] [%] | inhibition [19] [%] | inhibition [20] [%]
O=C(NCC1CC1)c1ccc(-c2cccc(C(=O)NC3CC3)c2)cc1 | 2.47 | 0.19 | 2.3 | -0.46 | 1.27 | 1.17 | 9.03 | 2.3 | 2.72 | -0.72 | 2.64 | 2.46 | 2.18 | 0.16 | 0.99 | 5.87 | -0.5 | -0.19 | 1.77 | 0.44
COc1cc(Nc2ncc(-c3ccccc3)o2)cc(OC)c1OC | -0.69 | -0.27 | -0.18 | 0.44 | 6.1 | 0.56 | 9.21 | 0.79 | 6.45 | 0.2 | 5.95 | 0.45 | 1.93 | 0.52 | 6.19 | 0.43 | 3.26 | 0.35 | 3.33 | 0.69
Fc1ccc(-c2ncn(CCCN3CCOCC3)c2-c2ccncc2)cc1 | 0.86 | 0 | -0.19 | 0.43 | 2.72 | 1.19 | 0.72 | 2.29 | 5.92 | 2.27 | 1.42 | 0.02 | 5.08 | 1.43 | 3.98 | -8.34 | -1.04 | 1.11 | 2.52 | -1.43
CCc1cccc(CC)c1/C=C/c1cncc(C(=O)NC)c1 | 5.11 | 2.87 | 4.99 | -0.08 | 1.65 | 1.26 | 3.61 | 2.79 | 4.02 | -0.92 | 1.62 | 3.61 | 4.03 | 0.43 | 1.68 | 3.11 | 2.84 | -1.55 | 3.8 | 1.35
COc1ccc2cc(-c3c(-c4ccncc4)nc(-c4ccc([S+](C)[O-])cc4C)n3C)ccc2c1 (stereo not given) | -0.3 | -1.01 | -1.93 | 0.98 | 3.25 | 0.63 | -1.45 | 1.09 | 1.29 | -1.08 | 0.89 | 2.2 | 5.75 | 0.73 | 2.04 | 2.45 | 4.45 | 1.09 | 1.03 | 0.64
Cc1nnc(-c2ccc(C)c(-c3ccc(C(=O)NCc4ccc(Cl)cc4)cc3)c2)o1 | 1.06 | -1.5 | -0.65 | -3.13 | -1.46 | -1.4 | -2.99 | 0.91 | 0.03 | 4.6 | -2.98 | -0.53 | 0.24 | -2.39 | -4.02 | -7.02 | -4.88 | -0.33 | 0.92 | -1.37
Cc1ccc(C(=O)NC(C)C)cc1-c1ccc(C(=O)NCC2CC2)cc1 | -3.47 | -2.79 | -1.44 | 0.57 | 2.57 | 0.33 | -0.04 | -0.92 | 0.52 | 1.57 | -1.55 | -0.49 | 0.6 | 0.55 | 2.73 | -1.81 | -0.75 | -1.1 | -0.78 | -0.64
Fc1ccc(-c2ncn(C3CCNCC3)c2-c2ccnc(Oc3ccc(F)c(F)c3)n2)cc1 | 1.91 | -0.68 | 1.74 | -1.46 | 2.42 | -1.17 | -0.54 | 3.33 | 6.4 | -1.06 | -1.08 | 0.19 | 3.54 | 1.99 | 3.94 | -4.37 | -0.06 | 0.86 | -0.42 | -3.62
CN(C)CCOc1ccc(-c2cc(-c3ccc4c(c3)CCC4=NO)c(-c3ccncc3)o2)cc1 | -0.77 | -0.76 | -0.08 | 0.53 | 1.85 | -0.07 | 0.53 | -0.38 | 0.33 | -2.82 | -0.71 | -0.67 | 1.69 | 0.66 | 0.57 | -3.52 | -0.6 | 0.73 | -1.28 | -0.3
C[C@@H](Oc1cc(-n2cnc3ccc(OCC4CCN(C)CC4)cc32)sc1C(N)=O)c1ccccc1Cl | 7.87 | 3.89 | 5.6 | 1.74 | 3.79 | 3.1 | 4.03 | 2.66 | 5.46 | -2.62 | -1.61 | 2.79 | 7.39 | 1.33 | 3.11 | 0.41 | 0.37 | 1.46 | 7.9 | 1.64
CCc1nccc2c1nc(-c1nonc1N)n2CC | 3.36 | -0.55 | 1.97 | 1.84 | 2.9 | 2.75 | 4.67 | 1.55 | 3.62 | 1.31 | -0.63 | 1.93 | 2.76 | 1.21 | 2.65 | -8.01 | -0.61 | 1.1 | 2.67 | -0.31
COc1ccc(-c2ccc3c(NC(=O)C4CC4)n[nH]c3n2)cc1 | 1.22 | 1.89 | 2.61 | 0.44 | 4.03 | 1.61 | 10.7 | 1.4 | 4.59 | 2.19 | 3.03 | 1.65 | 11.4 | 0.42 | 2.12 | 5.98 | 38 | 0.68 | 1.56 | 0.83
c1ccc(-c2n[nH]cc2-c2ccnc(-c3ccc(OCCN4CCOCC4)cc3)c2)nc1 | -2.28 | -0.5 | 2.07 | 5.08 | 4.83 | 0.41 | 0.03 | 4.78 | 4.73 | 5.94 | 3.2 | 5.35 | 6.08 | 5.7 | 4.87 | 1.73 | 4.81 | 2.87 | 3.2 | 0.66
NS(=O)(=O)c1ccc(N/N=C2\C(=O)Nc3ccc(-c4cnco4)cc32)cc1 | 0.36 | -3.27 | 0.29 | 32.6 | 66.8 | 85.8 | 94.4 | 67.2 | 74.7 | 50 | 89.2 | 6.57 | 42 | 50.2 | 71.8 | 9.49 | 50.3 | 5.36 | 35.9 | -3.12
COc1cc(Nc2ncc3c(C)nc(-c4cccc(C(F)(F)F)c4)n3n2)cc(OC)c1OC | 3.91 | 2.45 | 4.96 | 0.7 | 6.83 | 3.13 | 20.8 | 6 | 28.8 | 2.35 | 7.51 | 1.78 | 3.89 | 1.13 | 9.6 | 3.14 | 7.16 | 3.78 | 21.9 | 1.23
O=C1NC(=O)C(c2cccc(Cl)c2)=C1Nc1ccc(Cl)c(C(=O)O)c1 | 3.4 | 1.59 | 0.02 | 0.24 | 2.57 | 2 | 9.11 | 1.73 | 1.86 | 3.54 | -3.39 | 1.47 | 1.74 | -0.04 | 1.05 | -2.3 | 1.32 | 3.2 | 0.9 | 1.12
COc1cccc(/C=N/Nc2ncnc3c2cnn3-c2cccc(OC)c2)c1 | 3.85 | 2.41 | 1.09 | 1.12 | 4.16 | 1.78 | 5.08 | 2.49 | 3.83 | -2.31 | -2.86 | 2.17 | 4.46 | 0.77 | 3.98 | -0.23 | 1.15 | 0.01 | 0.99 | 0.55
COc1ccc2cc(-c3c(-c4ccncc4)nc(-c4ccc(S(C)(=O)=O)cc4C)n3C)ccc2c1 | 4.03 | 3.31 | 2.13 | 1.11 | 1.69 | 2.79 | -7.25 | 3.25 | 2.47 | 5.76 | -3.73 | 3.77 | 4.56 | 0.42 | -0.58 | 0.01 | 1.21 | 0.85 | -1.59 | 1.66
O=C1Nc2ccccc2/C1=C/Nc1ccc(-n2cncn2)cc1 | 8.25 | 2.62 | 5.16 | 1.97 | 10.6 | 2.39 | 13.3 | 6.28 | 22.2 | 7.69 | 16.1 | 9.53 | 25.2 | 3.62 | 21.5 | 18 | 66.2 | 4.14 | 21.6 | 0.91
CCS(=O)(=O)c1ccc(OC)c(Nc2ncc(-c3cccc(-c4ccccc4F)c3)o2)c1 | -0.35 | 0.39 | 0.12 | 0.67 | 2.37 | 1.76 | 7.78 | 0.27 | 3.78 | 0.64 | 1.22 | 0.53 | -0.45 | 0.5 | 3.33 | 0.01 | 1.94 | 5.83 | 36.9 | 2.7
Fc1ccc(-c2ncn(C3CCNCC3)c2-c2ccnc(Oc3ccc4c(c3)OCO4)n2)cc1 | 9.12 | 4.73 | 17.9 | 0.2 | 1.39 | 1.83 | 3.44 | 3.24 | 6.04 | -0.22 | -0.86 | 1.48 | 3.63 | 0.16 | 1.51 | 1.03 | 2.27 | 0.55 | 0.01 | 0.88
CCc1ccc(Oc2nccc(-c3c(-c4ccc(F)cc4)ncn3C3CCNCC3)n2)cc1 | 11.5 | 6.23 | 30 | 2.36 | 2.02 | 3.63 | 2.75 | 2.03 | 2.75 | -2.23 | -3.4 | 1.49 | 2.34 | 0.94 | 2.25 | -3.34 | -4.3 | 1.29 | 3.58 | 0.96
O=C(Nc1ccc(Oc2ccc3[nH]c(NC(=O)c4ccccc4)nc3c2)cc1)Nc1cc(C(F)(F)F)ccc1F | 2.09 | 1.5 | 2.93 | 0.28 | 3.27 | 0.68 | 4.24 | 2.28 | 4.67 | 1.65 | -1.42 | 3.17 | 4.9 | 0.47 | 3.03 | 2.76 | 4.46 | 0.71 | 1.05 | 1.59
CS(=O)(=O)CCNCc1cc(-c2cc3c(Nc4ccc(OCc5cccc(F)c5)c(Cl)c4)ncnc3s2)cs1 | 4.61 | 3.07 | 1.92 | 2.55 | 0.45 | 3.05 | 1.47 | 1.9 | 4.94 | -3.37 | -0.74 | 2.57 | 4.29 | 0.44 | 0.56 | -2.32 | -0.13 | 2.41 | 2.14 | 2.21
CS(=O)(=O)CCNCc1ccc(-c2ccc3ncnc(Nc4ccc(OCc5ccccc5)c(Br)c4)c3c2)o1 | -0.24 | -0.8 | -2.02 | -4.43 | -2.83 | -2.31 | -1.03 | -1.96 | -0.05 | -2.03 | -3.92 | -1.53 | -0.83 | -3.53 | -2.4 | -4.44 | -4.65 | 1.39 | -1.17 | -3.26
CCN(CC)Cc1ccc(Nc2nccc(-c3cnn4ncccc34)n2)cc1 | 13.7 | 0.62 | 10.6 | 36.3 | 68.1 | 39.5 | 82.5 | 40.4 | 70.1 | 28.6 | 78.8 | 53.8 | 69.8 | 32.1 | 66.8 | 25.9 | 62.1 | 50.1 | 91.7 | -2.57
CCS(=O)(=O)c1ccc(OC)c(Nc2ncc(-c3ccccc3Cl)o2)c1 | 1.51 | -0.55 | 0.35 | 0.87 | 0.32 | 0.49 | 3.52 | -0.35 | 1.49 | -7.09 | -0.99 | -0.77 | -0.72 | 0.11 | 0.87 | 4.47 | 3.06 | 4.19 | 34.1 | 0.66
